Laboratory results: ChEMBL document CHEMBL4888484, “Replenishing the malaria drug discovery pipeline: Screening and hit evaluation of the MMV Hit Generation Library 1 (HGL1) against asexual blood stage Plasmodium falciparum ,using a nano luciferase reporter read-out” (2022)
Out of some 4,800 compounds screened, about 410 (8.5%) showed an effect of 50% or more. For the sample, strong results were picked, then their nearest neighbours and some compounds at random.

System: Plasmodium falciparum
Assay: Confirmatory screen in NF54 pLDH assay, in single point, at 2uM, 72h
Type: functional, Erythrocyte
Details: timepoint 72 hour

| Structure (SMILES) | % Inhibition |
| --- | --- |
| Cc1ccc(N2C(=O)C[C@]3(CC3(c3ccccc3)c3ccccc3)C2=O)cc1 | 6% |
| O[C@](C#CCN1CCOCC1)(c1ccccc1)C1CC1 | 14% |
| CC(C)C(C(=O)O)N1Cc2c(cc(O)c3c2OC2(C3)C(C)CCC3C(C)(C)C(O)CCC32C)C1=O (stereo not given) | 5% |
| CS(=O)(=O)n1c(CCCc2ccccc2)nc2ccccc21 | 15% |
| CC1CCC(c2noc([C@H]3CCO[C@@H]3c3cncc(Br)c3)n2)CC1 (stereo not given in full) | 59% |
| Cc1cc(C)c(C(=O)Cn2nc3ccc(-c4ccc(Cl)cc4)nn3c2=O)c(C)c1 | 10% |
| Cc1nc(NC(=O)c2ccn(COc3ccc(F)c(Cl)c3)n2)sc1C | -8% |
| Cc1nc(-c2ccccc2)cc2nn(CC(=O)NC3CCCCC3)c(=O)n12 | -8% |
| O=C(Nc1cc(NC(=O)c2ccc(F)cc2)cc(Oc2cccnc2)c1)c1ccc(F)cc1 | 5% |
| CCn1c(-c2cc(NC(=O)c3ccc4c(c3)OCO4)[nH]n2)cc2ccc(OC)cc21 | 4% |
| Cc1ccc(S(=O)(=O)N2CC(C)N(C(=O)N3CCOCC3)C2C)cc1 (stereo not given) | 14% |
| CCCN1CCN(CCCNC(=O)c2ccc(Cl)c(-n3c(C)nc4cccnc43)c2)CC1 | 13% |
| COc1cccc(N2C(=O)N[C@H](C)C2=O)c1 | 15% |
| CCc1c[nH]c(CNC(=O)C2(C(=O)NC3CC3)CCC2)n1 | 7% |
| Clc1ccc(-c2onc3c2CCCC3)cc1 | 9% |
| Cc1ccc2nc3c(c(N)c2c1)CCCCN3C | -20% |
| Cc1cccc(-n2c(=O)[nH]c3nc(NCCN(C)C)ncc3c2=O)c1C | 8% |
| Cc1cn(Cc2ncc(C(F)(F)F)cc2Cl)c(=O)[nH]c1=O | -18% |
| COc1ccccc1-n1c(=O)[nH]c2nc(N3CCN(c4ccccn4)CC3)ncc2c1=O | 3% |
| CC(C)O[C@@H]1CCN(C[C@H](O)c2ccc(C(F)(F)F)cc2)C1 | 42% |
| CCc1ccc(NC(=O)Cn2c(=O)ncc3cc(S(=O)(=O)N4CCCC[C@@H]4C)ccc32)cc1 | 11% |
| Cc1ccc(NC(=O)Nc2cccc(-c3ccc(N4CCN(C)CC4)nn3)c2)cc1C | 13% |
| Cc1cncn1C1CCN(C(=O)C2(Cc3ccccc3)CC3CCC2C3)CC1 (stereo not given) | -1% |
| COc1ccc(NC(=O)c2nc(Nc3ccccc3)c3ccccc3n2)cc1 | 7% |
| CC1=CC(=[N+](CCO)CCO)C=C/C1=C(\c1ccc(N(CCO)CCO)cc1C)c1ccccc1Cl | 87% |
| CC1CCN(Cc2ccc(CNCc3c[nH]nc3-c3ccc(F)cc3)cc2)CC1 | 50% |
| Cc1nn(Cc2ccccc2)c(=O)n1-c1ccc(OCc2ccccc2)cc1 | -14% |

| Structure (SMILES) | % Inhibition |
| --- | --- |
| CC(C)n1ccc(CN2CCC[C@H](c3cc(C(F)(F)F)[nH]n3)C2)n1 | 1% |
| c1ccc2[nH]c(Nc3nc4ccccc4s3)nc2c1 | 14% |
| CN(C)c1ccc(C2OCC3(CCC4(COC(c5ccc(N(C)C)cc5)OC4)O3)CO2)cc1 (stereo not given) | -5% |
| COc1cc(C)c2[nH]c3c(c(=O)c2c1)CN(CC(=O)Nc1ccc(C)c(F)c1)CC3 | 8% |
| O=C(Cc1ccc(C(=O)Nc2nc(-c3ccccc3)cs2)cc1)c1ccccc1 | 12% |
| Cc1ccc(NC(=O)CC(=O)O)c(C)c1 | -5% |
| CC(=O)Nc1ccc(C)cc1S(=O)(=O)N1CC=C(c2c(C)n(Cc3ccccc3C)c3ccccc23)CC1 | 90% |
| COCc1cc2nn(CC(=O)Nc3ccc4c(c3)OCO4)c(=O)n2c(-c2ccccc2)n1 | 12% |
| CCn1nccc1CNc1ccc(F)cc1F | 2% |
| Brc1cccc2c1OCC[C@@H]2Nc1ncnc2nc[nH]c12 | 4% |
| Cc1nn(Cn2nc(-c3ccc(F)cc3)c(Br)c2-c2ccc(F)cc2)c(C)c1Cl | 6% |
| COCCCn1c(NS(=O)(=O)c2ccccc2)c(S(=O)(=O)c2ccc(C)cc2)c2nc3ccccc3nc21 | 49% |
| COc1ccc(S(=O)(=O)N2CC[C@@H]3[C@@H](COCCN3Cc3ccccc3)C2)cc1 | 0% |
| COc1ccc2ccccc2c1C(=O)Nc1ccc(N2CCN(C)CC2)c(Cl)c1 | 4% |
| Cc1cc(Br)ccc1CN(C)S(C)(=O)=O | -4% |
| Cc1noc(C)c1NC(=O)CCS(=O)(=O)c1ccc2ccccc2c1 | 4% |
| Cc1[nH]ccc1C(=O)N1CC[C@]2(CCN(C(=O)OC(C)(C)C)C2)C1 | 13% |
| CN(Cc1ccc(-c2ccccc2)cc1)c1cc([C@H]2C[C@@H](N)C2)nc(N)n1 | 54% |
| Cc1ccc(C(=O)Nc2c(C(N)=O)sc3nc(C(F)F)cc(C4CC4)c23)cc1 | -9% |
| O=C(CNC(=O)c1ccc(C(F)(F)F)cc1)Nc1cnc2c(c1)COCC2 | 4% |
| COc1ccc2cc3n(c2c1)C[C@](C(=O)NC1CCCCCC1)(c1ccccc1)N(Cc1cccc(Br)c1)C3=O | 10% |
| O=C(NCC1(Cc2ccccc2)CCC1)N(CCO)C1CC1 | -1% |
| O=C(NCCCc1ccccc1)[C@H]1CCCN(c2nc3ccccc3[nH]2)C1 | -4% |
| OCCNCc1c(Cl)cccc1Cl | 4% |
| COc1ccc(-c2[nH]ncc2C(=O)NCC2CCCCC2)cc1OC | 6% |
| COC(=O)c1cc(S(=O)(=O)NCCc2csc(C)n2)cc(F)c1F | -8% |
| O=C(c1nnn(-c2ccccc2Cl)c1-c1cccnc1)N1CCC(Cc2ccccc2)CC1 | -8% |

| Structure (SMILES) | % Inhibition |
| --- | --- |
| Cc1ccc2nc(C3CC3)cc(C(=O)N3C[C@@H](O)C[C@H]3CO)c2c1 | -1% |
| O=C(Nc1ccc(N2CCOCC2)cc1)Nc1ccc(F)cc1F | 7% |
| Cn1ccc(C2=Nc3ccccc3NC(=O)C2)n1 | -4% |
| CC(C)C(CNCc1nnn(C)n1)C(C)C | 11% |
| CN(C)c1ccc(C(=O)N2CC[C@H]3NC(=O)N(Cc4ccccc4)C(=O)[C@H]32)cc1 | -5% |
| CC(=O)N1CCn2c(nnc2[C@@H]2CCCN2S(=O)(=O)c2cc(F)ccc2F)C1 | 3% |
| CN1CCC[C@H](c2nnc3sc(-c4ccc(OCc5ccccc5)cc4)nn23)C1 | 8% |
| CN(C)CC(O)COc1ccc(S(=O)(=O)c2ccc(OCC(O)CN(C)C)c(Cl)c2)cc1Cl (stereo not given) | 61% |
| Cc1cccc(-c2nc(C[N+]3(Cc4nc(-c5cccc(C)c5)oc4C)CCCC3)c(C)o2)c1 | 55% |
| Cc1cc(N(C)CCC2CC2)nc([C@H](C)N(C)CCC2CC2)n1 | 61% |
| N[C@H]1C[C@@H](c2cc(N3CCN(C4CCCCC4)CC3)nc(N3CCCC3)n2)C1 | 50% |
| Cn1cc(Cl)c(C(=O)Nc2cccc(S(=O)(=O)N3CCOCC3)c2)n1 | 13% |
| CC1CCN(C(=O)NCC2CCC(F)(F)CC2)CC1n1ccnc1 (stereo not given) | 12% |
| CC(C)(C)n1nc2nc(NCCN3CCCCC3)nc(-c3ccc(F)c(Cl)c3)c2c1N | 76% |
| FC(F)Oc1ccc(-c2c[n+](-c3cccc(C(F)(F)F)c3)c3n2CCCCC3)cc1 | 42% |
| CC1CN(CC(=O)NCCC#N)C(C)CO1 (stereo not given) | 1% |
| Cc1ccc([C@@H]2C=C(C(=O)O)Nc3c(C(N)=O)nnn32)cc1 | -12% |
| CCC(=O)OC1(C#CCOc2ccc(OC)cc2)CCN(C)CC1 | 9% |
| CN1N=C(C(=O)NC2CCC3CCCCC3C2)CCC1=O (stereo not given) | -20% |
| CC(C)(C)OC(=O)NS(=O)(=O)NCc1ccccc1 | 4% |
| CCCCN1CCN(C(=O)CN2CCN(Cc3ccc(F)cc3Cl)C2=O)CC1 | 1% |
| O=S(=O)(c1ccco1)N1CC[C@H](Oc2ccccc2)C1 | 10% |
| Cc1ccc(-c2c[n+](-c3ccc(OC(F)F)cc3)c3n2CCCCC3)cc1 | 60% |
| CN(Cc1ccc(F)cn1)c1ccn(C)n1 | 8% |
| Cc1ccc(-c2ccnn2C)cc1NC(=O)[C@H]1CCCOC1 | 13% |
| COc1ccc(C(=O)n2[nH]c(=O)c(CCO)c2C)cc1 | 5% |
| O=C(Nc1ccc(Cn2ccnc2)cc1)c1cc2ccccc2cc1OC(F)F | -12% |

| Structure (SMILES) | % Inhibition |
| --- | --- |
| CCn1c(=O)c(N2CCC(C(=O)N3CCN(c4ccccc4F)CC3)CC2)nc2cccnc21 | -9% |
| C[C@@H]1CN(C(=O)NCCc2ccc(C(F)(F)F)cn2)C[C@H](C)O1 | 6% |
| c1ccc(-c2ccccc2NCn2nnc3ccccc32)cc1 | -9% |
| Cc1ccccc1CN(Cc1ccccn1)Cc1ccnn1C | -5% |
| O=C(Nc1ccc(N2CCCC2)c(F)c1)C(=O)Nc1ccon1 | -13% |
| COc1ccc(Cl)cc1S(=O)(=O)c1cnc(N2CCOCC2)nc1N | 10% |
| CN1CCN(c2nc(-c3cccc(C(F)(F)F)c3)nc3c2cnn3Cc2ccccc2)CC1 | -3% |
| COC[C@H](NCCc1cc(F)cc2c1OCOC2)C1CC1 | 82% |
| Cc1cc(C)n(S(=O)(=O)c2ccc3c(c2)OCCO3)n1 | 7% |
| CCNC(=O)c1nc(-c2ccncc2)cs1 | -16% |
| C=Cn1cc[n+](CC(=O)c2ccc(-c3ccccc3)cc2)c1 | 51% |
| O=S(=O)(c1ccc(Br)o1)N1CCCC[C@H]1c1ncc[nH]1 | -20% |
| c1ccc(-c2nnc3nc(N4CCOCC4)nc(N4CCOCC4)n23)cc1 | 6% |
| COc1ccccc1CC(=O)NC[C@H](C)O | 14% |
| O=C(NC(C1CC1)C1CC1)c1ccsc1 | -23% |
| CCc1ccc(C(=O)N2CC[C@H](CC(=O)NCc3ccccc3)C2)cc1 | 10% |
| Cn1c(Cc2n[n+]3c(-c4ccccc4)cc(-c4ccccc4)nc3n2C)n[n+]2c(-c3ccccc3)cc(-c3ccccc3)nc12 | 95% |
| Fc1cnc(OC2Cc3ccccc3C2)nc1 | 57% |
| O=C(Cn1c(=O)n(-c2cc(F)cc(F)c2)c(=O)c2sccc21)NCc1ccc(F)cc1F | -2% |
| Cc1nc2sc(C(=O)Nc3ccc4ccccc4c3)c(N)c2c(C)c1C | 9% |
| Cc1cccnc1NC(=O)OC(C)(C)C | 10% |
| CCC(CC)N1CC(C(=O)NC2COc3ccc(C)cc32)CC1=O (stereo not given) | -21% |
| CCc1cccc(NC(=O)C2CCN(c3c(C)n(-c4ccccc4)c(=O)n(CC(C)C)c3=O)CC2)c1 | 5% |
| CCCOc1cc(=O)c(C(=O)N2CCCC2)nn1-c1ccc(C)cc1 | 0% |
